Source: PubChem BioAssay (NCI)
About 83,000 compounds went through this panel and 20% of them were active in at least one assay; those are over-represented in the sample as a whole.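 Step 1: grow cells in 96-well plates. Step 2: add test compound at a single concentration. Step 3: incubate 48 h. Step 4: record percent growth.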 A number with no mark means an inactive call. Calls of active or inactive are those of the source. Rule for the calls: active = growth percent below 10; inactive = the rest.

What was measured:
Assay in all cases: NCI-60 one-dose screen, 48 h (100 = growth as untreated, 0 = no growth, -100 = all killed)
Conditions in all cases: 10 µM unless noted
DU-145 prostate = system: DU-145 prostate
K-562 leukemia = system: K-562 leukemia
MALME-3M melanoma = system: MALME-3M melanoma
MDA-MB-231 breast = system: MDA-MB-231 breast
RXF 393 renal = system: RXF 393 renal
SF-268 CNS = system: SF-268 CNS
SF-295 CNS = system: SF-295 CNS
SF-539 CNS = system: SF-539 CNS
UACC-257 melanoma = system: UACC-257 melanoma
M14 melanoma = system: M14 melanoma

Structure (SMILES) | growth (DU-145 prostate) | growth (K-562 leukemia) | growth (MALME-3M melanoma) | growth (MDA-MB-231 breast) | growth (RXF 393 renal) | growth (SF-268 CNS) | growth (SF-295 CNS) | growth (SF-539 CNS) | growth (UACC-257 melanoma) | growth (M14 melanoma)
COC(=O)Nc1nc2ccc(S(=O)c3ccccc3)cc2[nH]1 (stereo not given) | 96.3% | 29.9% | 83.7% | 68.4% | 107% | 84.8% | 58.4% | 73.6% | 73.9% | 44.5%
CNC(=O)c1ccccc1Oc1nc(Nc2cc(OC)c(OC)c(OC)c2)ncc1Br | 58.1% | 77.2% | 82.3% | 75.4% | 40.3% | 59.3% | 53% | 71.1% | 77% | 47.7%
O=C(NCCNc1nccc(Nc2ccc(S(=O)(=O)Nc3ccccn3)cc2)n1)c1cccc([N+](=O)[O-])c1 | 109% | 92.9% | 108% | 118% | 108% | 104% | 103% | 102% | 95.3% | 101%
COc1ccc(C(=O)C/C(=C\c2ccc(Cl)cc2)C(=O)NCc2ccccc2)cc1 | 103% | 62.4% | 79.8% | 81.3% | 91.6% | 86.3% | 101% | 94.4% | 70.7% | 94.8%
COC(CC(F)F)c1cn(S(=O)(=O)c2ccc(C)cc2)c2ccccc12 (stereo not given) | 21.3% | 14.5% | 50.9% | 38.2% | 39.4% | 42% | 15% | 15.7% | 37.1% | 7.65% (active)
CN1C(=O)/C(=C\c2c(Cl)cccc2Cl)c2ccccc21 | 99.6% | 30.7% | 79% | 87.2% | 85.1% | 87.2% | 86.3% | 87.1% | 87.2% | 75.5%
O=C(Nn1c2c(sc1=NC1CC1)C(=O)c1ccccc1C2=O)c1cc2ccc1CCc1ccc(cc1)CC2 | 33.2% | 25.9% | -64.3% (active) | 15.4% | 53.7% | 45.2% | 79.6% | 5.17% (active) | -28.6% (active) | -21.8% (active)
O=C(NCCCl)Nc1ncccc1OCc1ccccc1 | 105% | 103% | 103% | 101% | 108% | 102% | 99.9% | 106% | 107% | 99.8%
COc1ccc(Nc2nc(-c3cc(O)c(C)c(C)c3O)cs2)cc1 | 87.3% | 23.9% | 95.2% | 88.5% | 78.7% | 64.7% | 84.1% | 81.6% | 98.1% | 76.2%
Nc1c(C(=O)Nc2ccccc2F)sc2nc3c(cc12)CCCC3 | 26.8% | 14.1% | 62.9% | 45.1% | 39.2% | 50.4% | 21.9% | 6.85% (active) | 61.6% | 33.5%
Cc1ccccc1/C=C/C(=O)c1cccc(OCCCCOc2cccc(C(=O)/C=C/c3ccccc3C)c2)c1 | 98% | 97.1% | 96.9% | 95% | 98.6% | 102% | 97.7% | 105% | 92.2% | 97.9%
CNC(=O)c1[nH]cc(-c2ccc(OC)cc2)c1-c1cc(OC)c2c(c1OC)OCO2 | 110% | 105% | 95% | 100% | 97.5% | 101% | 97.6% | 103% | 104% | 101%
COC1=CC(c2ccc[nH]2)=N/C1=C\c1[nH]c(C)c(C(=O)OC(C)C)c1C | 10.5% | 2.07% (active) | -74.3% (active) | -67% (active) | -17.7% (active) | 6.34% (active) | -76% (active) | -58.6% (active) | -37.7% (active) | -67.5% (active)
S=c1sc2c(Cl)nc(-c3cccnc3)nc2n1-c1ccccc1 | 27.4% | 0.869% (active) | 65.8% | -11.7% (active) | -42.1% (active) | 14.6% | 96.1% | 6.15% (active) | 50% | 33%
Cc1ccc2c(Cn3cc(CSc4nc5ccccc5o4)nn3)cc(=O)oc2c1 | 111% | 98.4% | 104% | 106% | 98.6% | 103% | 110% | 101% | 104% | 114%
C#CCOC(=O)/C=C/c1cn(-c2ccccc2)nc1-c1ccc(OC)cc1 | 95.1% | 16.8% | 107% | 57.1% | 73.7% | 87.9% | 94.1% | 89.4% | 87.5% | 98.8%
Cn1cc(-c2csc(-c3c[nH]c4ccc(Br)cc34)n2)c2ccnc(Cl)c21 | 42.9% | 17.6% | 112% | 54.8% | 51% | 86.7% | 62.1% | 67.6% | 17.4% | 43.2%
O=C1Nc2ccccc2/C1=C/c1nc2ccccc2c(=O)[nH]1 | 99.3% | 86.2% | 92.8% | 84.5% | 96% | 94.6% | 101% | 93.6% | 104% | 82.2%
Cn1cc(C(=O)c2nc(-c3c[nH]c4ccccc34)no2)c2cc(F)ccc21 | 72.5% | 16.7% | 37.3% | 57.1% | 89.9% | 54.9% | 20.7% | 30% | 51.2% | 33%
c1cnc2c(-c3nc4ccc5[nH]ncc5c4c4c3CCCC4)c[nH]c2c1 | 27.7% | 21% | 63.8% | 30.7% | 42.7% | 40.4% | 32.1% | 42.9% | 98.3% | 59%
NC(=O)c1cccc(-n2ccc3cc(NC(=O)c4ccc(N5CCOCC5)c(C(F)(F)F)c4)ccc32)n1 | 60.8% | 36.6% | 65.4% | 49.6% | -21.1% (active) | 66.8% | -52.1% (active) | -15.4% (active) | 74.6% | 66.5%
Cc1[nH]c(C(=O)Nc2ccc(C(=O)N3CCN(c4cc5c(cc4F)c(=O)c(C(=O)O)cn5C4CC4)CC3)cc2OC(C)C)c(Cl)c1Cl | 87.2% | 56.4% | 89% | 80.3% | 82.4% | 78.1% | 81.4% | 75.3% | 82.5% | 73.2%
COc1cc2c(c(OC)c1OC)CCC(c1cccc(C(=O)Nc3ccc(C#N)cc3)c1)O2 (stereo not given) | 66.5% | 20.4% | 58.2% | 49.4% | 78.8% | 80.1% | 42.5% | 68.8% | 44.5% | 37.7%
CCCOC(=O)Nc1nc2ccc(SCC(C)C)cc2s1 | 57.8% | 20.8% | 38.7% | 62.7% | 28.2% | 52.7% | 32.4% | 26.9% | 58.7% | 34%
O=C1c2ccc3c4c5ccc(c24)C(=O)N1CCCOCCCCOCCCNCc1ccc(cc1)CNCCCOCCCCOCCCN(C3=O)C5=O | 8.84% (active) | -19.3% (active) | -90.7% (active) | -11.7% (active) | 30.3% | 2.25% (active) | 91.5% | -85.7% (active) | -78.9% (active) | -85.3% (active)
COC(=O)c1cc(N=C2NC(=O)/C(=C/C=C/c3ccccc3)S2)ccc1O | 16.8% | 14.4% | 65.3% | 54.7% | -12.8% (active) | 61.7% | 20.3% | 12.4% | 70.9% | 11.3%
CN(C)Cc1ccc(O)c(C(=O)O)c1 | 114% | 107% | 116% | 121% | 122% | 104% | 123% | 100% | 109% | 113%
